# Source: PubChem BioAssay AID1508600 (Functional Genomics Laboratory (NCATS/FGL), 2020)
# About 3,700 (7%) of roughly 53,000 sequences were called active. Shown is part of a subset that was picked to be rich in actives. Values without a mark were called inactive.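 How the source made its calls: active means gene knockdowns whose robust z-score for IL-1 alpha signal is at least 2 or at most -2, so actives lie on both sides; inactive means the rest.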
# Assay: Components of the Cytosolic LPS Sensing Pathway: Gene Identification via Genome-wide siRNA Screen;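 further: robust z of the log signal after scaling to non-targeting control siRNA wells of the plate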
# Conditions: RAW264.7 macrophages, IL-1a HTRF, actives lie on both sides, screened at 100 nM (by protocol), cells primed 5 h with Pam3CSK4 first
# Procedure, shortened: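 Cells (RAW264.7, 1×10^4 per well) were transfected with siRNA at 100 nM and cultured 48h at 37 degrees C. Pam3CSK4 was added for 5 hours; LipidA transfection followed for 24 hour. IL-1a was then measured by HTRF.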
row,Sequence,z-score
1,GGGAGAAACGCAUCUUAUCTT against Ngly1,2.38 (active)
2,GGAGCUGUUUUCUGUGAAGTT against Mrps2,0.0283
3,GCAGAUGCUUCGGUGAAAATT against Defb15,0.998
4,CGAUUCCAACAAGAAAGUGTT against Togaram2,0.649
5,GGCAGGUUUAACUUUAAUGTT against Cacna1e,3.59 (active)
6,CCAUCUUGACACCCAAACUTT against Olfr170,-3.09 (active)
7,GCGUAACUACUACAUGAAUTT against Ano9,-2.33 (active)
8,GGAGGCUAUCAGAAGCAUCTT against C130021I20Rik,0.762
9,GGACAGACCACACUUCAUGTT against Foxp3,-0.494
10,GGUGGAGUCUGAACUUAAUTT against Nfatc4,-0.0623
11,GGGUUAUGGAUUUGAAGUGTT against Tmem131l,1.3
12,GGCUUCCACGUAAUUGUCCTT against Six3os1,0.649
13,CGGUACAAGCUAGACCUCATT against Mettl26,0.493
14,GGAACUGCCAUUGUAUGGGTT against Myo1g,-0.568
15,GGCUGAUGUGAUGAUUGUATT against Ndufs7,2.3 (active)
16,GGGUUUCAUUAAAUUUCCUTT against Cyp2g1,-2.06 (active)
17,GCUAGGAACGAGGAGCUAATT against Prrt3,1.07
18,GCGGAAAAAUUACUUUCUUTT against Tas2r107,-2
19,GGUCGUUAUCACUCUCUAUTT against Pkd1l3,3.34 (active)
20,GGAGAACAACAGUAAUUACTT against Reps2,-1.28
21,GGAUGCUUGUGCAAAGAUGTT against Anks1b,0.862
22,CCAUGGCCAAGAACUAGUUTT against Hp,1.26

row,Sequence,z-score
1,GGGACAUUUCCAUCCUUUUTT against Prdx6b,-1.28
2,GGCUCUCUGGAGAAUCAUGTT against Slc25a28,0.0751
3,UGUGCCCUAUAGAACCUGUTT against Krtap13-1,0.394
4,CCAAAUGAGGCUACCACAATT against Socs7,-0.0785
5,GCUAUGUGGGUUGUGCUAUTT against Olfr1361,0.734
6,GGUUAGAGAUCUUUUGAAATT against St14,-0.333
7,GGCUAUGGAACAAAGUACUTT against Sostdc1,0.838
8,GGCUGUUUUACAUCAUCCCTT against Ust,-0.227
9,GGCCAAGUUUGACAAGGAATT against Nap1l5,2.32 (active)
10,GGAAGUCUACAAGUGGCCATT against Nr1d1,-0.467
11,GGUCAUCAGUGAGCUGAAUTT against Rplp2,0.125
12,GGAAUUGGGUAGUACAAAATT against Irak1,0.282
13,GCCAGGAAUCACAAGAGCUTT against Mtg1,0.571
14,CCAUUGGAUCCAUUCCUAUTT against Plcd3,-0.984
15,GGCAUAAGAAAAUGGACCCTT against Fhit,2.04 (active)
16,GGGACUGCAUACUUAAGUUTT against Amacr,1.31
17,GCAAACCUCAAUCUUGAAATT against Kif15,0.297
18,GCCGGAUGAAGGACUUUACTT against Dcc,-1.98
19,GGUGACUCUGAUUCUCAUATT against Slc22a13,-0.176
20,GGCAUCACACAGGAGAAAATT against Ppp1r16b,-0.391
21,GGUUAAAAACAACUGAAAGTT against 9630028B13Rik,-1.04
22,GGAUCAUUUCUGGCAAGAGTT against Irf7,-0.379

row,Sequence,z-score
1,GGUCCACAAUGGCAUCAUATT against Elf4,2.13 (active)
2,GGACCUUUAGCUGGUUUAGTT against Sowaha,0.559
3,GGUCAUGGAAGAAGCAAAGTT against Sltm,2.08 (active)
4,GGGACGAUGUCACUAUUAATT against Myrip,1.31
5,GGUUCAAAGUUCUAGCUAATT against Adss,-0.25
6,GGCAUGGAAUCUGUUGUACTT against Olfr603,2.45 (active)
7,ACUGUUUAAUCACUGUGGUTT against Olfr891,-0.994
8,CCAAUCAACCCUCUAAGCATT against Nphp4,0.576
9,GAGCAGAGGAUUGAUGCACTT against Nlrp4g,0.918
10,GCACGAUGUCUCAGCUCUATT against Nipal3,-2.89 (active)
11,GGUUCCCAAAGUAGAAGCATT against Dkkl1,-0.231
12,GGACCCAAGAAGAUGACGUTT against 0610010K14Rik,-0.694
13,GCAACUGUUACUUCUCAACTT against Lrif1,0.598
14,CCACCAGAAUCCUAACACATT against Nucb2,2.55 (active)
15,GCAGUAACCUUCUAACAAATT against Foxn2,-0.367
16,GGAUCAUCAAGAUAUAGAUTT against Trpm7,2.44 (active)
17,GGUUUGUUGUUGUUUUUGGTT against Vezt,0.44
18,GGUGCUAAGAAAAUCAAAGTT against Ryr2,3.64 (active)
19,CGGUUCCACUUCAAAUGACTT against Hsd17b2,0.72
20,GGCCAAUCCACGAAAGCAUTT against Strip1,-0.958
21,GCAGGCAUUCUGCUCUAUATT against Oxgr1,1.01
22,GGACGUAUAUCCUUUUAUGTT against Spaar,-0.151

row,Sequence,z-score
1,CGUGGUAGACACUGUGGUATT against Plin1,1.61
2,GCGAUGCUCCUAAUUCUUATT against Dusp21,-1.18
3,CCCUCUUAGUAACUGGCUCTT against Cdhr4,-0.0846
4,GGUCAAGAGUGCCCUAAAATT against Olfr398,-1.63
5,GGAUCAACAUCAGAGUUCUTT against Zfp119b,-0.562
6,GGAAAACUACCUCUUUUGATT against Cbll1,1.4
7,GGUUUACUGUGAAAAAAGATT against Morc2b,0.0774
8,GCUCUCUCUCUUCUUACUGTT against Olfr1160,-2.16 (active)
9,GGAAUUAAACCAUUUCAGUTT against Zbtb44,1.28
10,CCCAGGGUGUCAAUCUAAATT against Cby1,-0.381
11,GGAAUUGGUCUAUAUGCGUTT against Il2ra,-1.02
12,UCAACUCAAACUAUGUCGATT against Hoxb4,-0.172
13,GGAAAUCACCAUGCCCUCUTT against S100a8,-0.0382
14,CCUAUCAUGUUAAAAACAGTT against Grem2,-1.13
15,GCCUGUUAUAUGUGGCCUUTT against Olfr1352,0.673
16,GGAAGUGAAUAUUGAGUUUTT against Bccip,2.04 (active)
17,GCAGUCAAUUCCCUUUUACTT against Ankmy1,-0.876
18,GGUGUGGUCAUUCCAAAUGTT against Ms4a8a,0.042
19,GGAGAGUCCACUAAUACUGTT against Dmrt3,0.217
20,CCUUAGAUAUCUACUGUAATT against Trim2,1.37
21,CGGUCCAGGAAGAAUGUUUTT against Bckdhb,-0.781
22,GGUUGCACUUUUUCAUAGUTT against Bcl2l2,0.97

row,Sequence,z-score
1,GGGAAUUUCCUGAAAUCCUTT against Mettl8,-0.167
2,GCUGAAUCACUACCAGUCATT against Zfp462,1.27
3,GGAUUCUAUGACAAAGACATT against Ddx3x,1.84
4,GGCACUGAUAAGAAGUACCTT against Dnah1,0.772
5,CCGACAGCUCUAAAGGAACTT against Celf6,0.838
6,CCCAAGAAACUUCGCUUCCTT against Ehmt1,-0.551
7,GGAGAAGCCAGGAGUUUACTT against Klk6,1.71
8,GGUGCAUUCCUUGUGAAUGTT against Ctbp2,0.141
9,GCAUAUGGCACCACAUUGUTT against Psg25,0.0646
10,GGUGAGCUUGGUUUCUAAATT against Gdf15,2.28 (active)
11,GGAGCAGAUUAAAUCCCUGTT against Krt8,2.46 (active)
12,CCUAAGAGAUAAGAGCACCTT against Ppa2,0.381
13,GGUUCUUGUUCAUUCUCUUTT against Slc4a4,-0.0837
14,GGCUUACUUCAUUUCAGUUTT against Zfp526,0.0808
15,CUCCGACCAUACUGGAAGATT against Arpp21,-0.406
16,GGUUUUCAAAGUCCUGAAUTT against Myo3a,-1.96
17,GGCUCUGUGACCAAGAUUUTT against Rtca,-1.48
18,GGAAUAAAGUGUUGUGUCATT against Wfdc15b,-0.118
19,GGCUUCAUGCCUUAUCCACTT against Fam166a,-0.314
20,GGGUGACAUGGUGACCAUCTT against Matk,3.54 (active)
